Rows were chosen to be rich in hits. Some 27% of all compounds tested hit in one or more screens of this group.
CYP2C9 inhib: human CYP2C9 inhibition; P11712; CYP2C9 Supersomes, luciferin-H conversion, luminescence; inhibition, % at 5 µM; 96,000 tested, 20% active; AID 777;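 active = blocking of liver enzyme CYP2C9 beyond about 50% at 5 µM, limit read from the data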
sEH activator: soluble epoxide hydrolase (human) activation. activation, % at 2 µM. P34913. AID 717. purified human sEH enzymatic activity, activator screen. 91,000 tested, 0.04% active; in the data active = activation above about 37%
Target sequence (P34913 whole entry, looked up): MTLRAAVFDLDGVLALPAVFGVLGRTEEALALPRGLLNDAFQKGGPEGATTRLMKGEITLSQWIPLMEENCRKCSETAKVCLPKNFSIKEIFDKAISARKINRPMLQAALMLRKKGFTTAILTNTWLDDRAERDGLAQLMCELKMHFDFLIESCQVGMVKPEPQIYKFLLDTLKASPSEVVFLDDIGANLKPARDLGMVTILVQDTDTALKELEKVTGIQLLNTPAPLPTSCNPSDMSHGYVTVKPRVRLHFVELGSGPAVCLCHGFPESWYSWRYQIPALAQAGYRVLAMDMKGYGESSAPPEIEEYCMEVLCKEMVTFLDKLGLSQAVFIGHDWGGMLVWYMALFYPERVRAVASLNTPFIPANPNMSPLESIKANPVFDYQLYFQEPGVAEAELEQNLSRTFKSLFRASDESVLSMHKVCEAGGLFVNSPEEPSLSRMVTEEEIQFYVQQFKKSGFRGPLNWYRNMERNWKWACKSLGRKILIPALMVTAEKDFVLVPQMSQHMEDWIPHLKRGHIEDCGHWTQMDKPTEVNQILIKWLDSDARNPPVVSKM
CYP2C9 act: CYP2C9 (human) activation; 96,000 tested, 1.4% active; activation factor at 5 µM; P11712; AID 1024; recombinant CYP2C9, luciferin-H conversion, luminescence; hits give high values; factor 1 = untreated enzyme, 0 = blocked;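 active = activation factor of 2 or more for CYP2C9 at a 5 µM dose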;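 also: 0 = sulfaphenazole-blocked wells and 1 = vehicle-only wells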
sEH inh: inhibitors of human soluble epoxide hydrolase; P34913; recombinant human sEH enzymatic activity assay; inhibition, % at 2 µM; 91,000 tested, 0.34% active; AID 707; in the data active = inhibition above about 80%
CYP2C19 inh: inhibitors of human CYP2C19; CYP2C19 Supersomes, luciferin-H EGE luminescence, 30 min; inhibition, % at 5 µM; 96,000 tested, 21% active;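 active = CYP2C19 inhibition above a set limit at 5 µM in the primary screen, cut at about 50% in these data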;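 also: plate controls were negative control wells for no effect and 2.5 mM tranylcypromine positive control for full effect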
CYP2C19 act: increases human CYP2C19 enzyme activity. activation factor at 5 µM. recombinant CYP2C19, luciferin-H EGE luminescence; hits give high values; 0 = fully inhibited enzyme, 1 = untreated enzyme. 96,000 tested, under 10 active. AID 1025;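 active = activation factor of at least 2 at 5 µM in the primary screen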;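 also: 0 = wells with 2.5 mM tranylcypromine and 1 = vehicle-only wells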
The depositor's hits bear a star; / = no result given.

SMILES	CYP2C9 inhib	sEH activator	CYP2C9 act	sEH inh	CYP2C19 inh	CYP2C19 act
COCCCn1c(SCC(=O)N2CCc3ccccc32)nnc1-c1ccoc1C	/	1.6	/	0.0	/	/
Cn1c2ccccc2c2ncn(Cc3ccco3)c(=O)c21	59.5*	-11.6	0.4	10.3	69.4*	0.3
Cc1scc(C(=O)NCc2ccco2)c1-c1ccccc1	45.6	/	0.5	/	60.7*	0.4
O=C(O)c1cc(O)ccc1-c1ccc(O)cc1	-19.2	-4.3	1.2	3.1	11.2	0.9
O=C(NCCOC(=O)c1ccccc1C(=O)OCCNC(=O)c1cccnc1)c1cccnc1	68.5*	-5.5	0.3	4.2	95.6*	0
Cn1c(NCc2c(O)ccc3ccccc23)nc2ccccc21	-6.4	7.2	1.1	-8.2	3.1	1
CCOC(=O)N1CCN(C(=O)CSCC(=O)Nc2nc(-c3ccc(Cl)s3)cs2)CC1	/	9.2	/	-7.5	/	/
CCN(CC)CCNc1nc(-c2ccco2)c2c(c1C#N)CC(C)(C)OC2	13.9	-5.1	0.9	5.2	12.6	0.9
NS(=O)(=O)c1ccc(NC(=O)CSc2nnc(Cc3cccs3)n2-c2ccccc2)cc1	5.1	8.0	0.9	-8.8	-13.4	1.1
O=C(c1ccc(S(=O)(=O)N2CCOCC2)cc1)N(Cc1ccco1)Cc1cccs1	41.5	-9.4	0.6	10.6	17.6	0.8
CCCCNC(=O)CSc1nc2cc3c(cc2c(=O)n1CCCN(CC)CC)OCO3	9.5	/	0.9	/	-5.8	1.1
CCCn1c(=O)c2ccccc2n2c(SCc3nc4ccccc4s3)nnc12	72.5*	-0.4	0.3	-0.3	90.5*	0.1
COCCOC(=O)C1=C(C)NC2=C(C(=O)CC(C)(C)C2)C1c1cccnc1 (stereo not given)	5.2	7.9	0.9	-10.0	34.6	0.7
Cc1ccc(NC(=O)NNC(=O)Cn2nc(-c3ccccc3)c(-c3ccccc3)c(C#N)c2=O)cc1	56.8*	-1.0	0.4	1.0	23.6	0.8
Cc1cc(C)c(S(=O)(=O)N2CCN(c3ccc([N+](=O)[O-])c(NCc4ccco4)c3)CC2)c(C)c1	53.3*	6.2	0.5	-4.3	37.2	0.6
C=CCCC(=O)Nc1nc(C)c(-c2csc(Nc3cc(OC)ccc3OC)n2)s1	51.6*	-17.7	0.5	18.3	9.0	0.9
COc1cc(NC(=O)C2CC(c3cccc(OC)c3OC)=NO2)cc(OC)c1OC (stereo not given)	-36.9	0.6	1.4	-3.1	60.8*	0.4
CCOc1nc2ccccc2nc1C	-4.4	-16.7	1	19.6	-8.3	1.1
CCCCc1nc(N2CCOCC2)c(C#N)c2c1CCCC2	49.1	-6.7	0.5	6.7	30.3	0.7
NCCCCCc1nnc(SCC(=O)Nc2cccc(Cl)c2)o1	56.6*	2.7	0.4	-4.1	47.7	0.5
Cc1ccc(C(=O)NCc2ccco2)cc1S(=O)(=O)Nc1cccc(Cl)c1	97.8*	-9.3	0	9.0	87.0*	0.1
O=C(CSc1nnnn1-c1ccc(F)cc1)Nc1ccc(N2CCOCC2)c(Cl)c1	-8.9	-48.1	1.1	49.8	-4.3	1
C#CCOC(=O)c1ccccc1C(=O)n1nnc2ccccc21	66.1*	-4.5	0.3	4.0	88.0*	0.1
COCCNC(=O)C1CCN(S(=O)(=O)c2ccccc2)CC1	8.2	9.2	0.9	-12.8	4.9	1
CCN(CC)S(=O)(=O)c1ccc2c(c1)nc(CCC(=O)Nc1ccccc1Cc1ccccc1)n2CC	99.9*	2.6	0	-3.5	77.1*	0.2
SMILES	CYP2C9 inhib	sEH activator	CYP2C9 act	sEH inh	CYP2C19 inh	CYP2C19 act
COc1cccc(C(=O)COC(=O)C(C)N2C(=O)C3C4C=CC(C4)C3C2=O)c1 (stereo not given)	33.2	9.7	0.7	-10.5	30.5	0.7
COc1ccc(S(=O)(=O)N2CCN(C(=O)c3ccco3)CC2)cc1OC	-5.8	11.8	1.1	-15.8	45.0	0.6
CCCc1noc2c1/C(=N\O)CC(c1ccccc1)C2 (stereo not given)	/	0.1	/	3.4	/	/
O=C(CCN1CCN(CC(=O)Nc2ccccc2Cl)CC1)Nc1ccccc1F	43.3	-0.1	0.6	0.4	77.1*	0.2
O=C1c2ccccc2C(=O)N1Cc1ccco1	-3.5	4.6	1	-2.1	34.4	0.7
O=C(c1csc2c1CCCC2)N1CCN(c2ccc(F)cc2)CC1	/	3.0	/	-2.5	/	/

Compound activity as filed in PubChem BioAssay.
